Drawing on article PMC7862700, “An all-to-all approach to the identification of sequence-specific readers for epigenetic DNA modifications on cytosine”, this text covers binding signal for one sequence.

Common to all, as to experiment: DAPPL (digital affinity profiling via proximity ligation, sequencing); 10 mM Tris-HCl pH 7.5, 50 mM NaCl, 1 mM DTT, 4% glycerol, room temperature, 30 min; GST-TFs on glutathione beads, 16-mer random dsDNA library, 0.1% formaldehyde crosslink after washing; high values mean tight binding
Holding throughout (details): protein: recombinant; tags: N-terminal GST; dsDNA, one strand shown

One experiment has as its target T1, ELK1 (Homo sapiens, UniProt P19419 1-428).
T1 sequence: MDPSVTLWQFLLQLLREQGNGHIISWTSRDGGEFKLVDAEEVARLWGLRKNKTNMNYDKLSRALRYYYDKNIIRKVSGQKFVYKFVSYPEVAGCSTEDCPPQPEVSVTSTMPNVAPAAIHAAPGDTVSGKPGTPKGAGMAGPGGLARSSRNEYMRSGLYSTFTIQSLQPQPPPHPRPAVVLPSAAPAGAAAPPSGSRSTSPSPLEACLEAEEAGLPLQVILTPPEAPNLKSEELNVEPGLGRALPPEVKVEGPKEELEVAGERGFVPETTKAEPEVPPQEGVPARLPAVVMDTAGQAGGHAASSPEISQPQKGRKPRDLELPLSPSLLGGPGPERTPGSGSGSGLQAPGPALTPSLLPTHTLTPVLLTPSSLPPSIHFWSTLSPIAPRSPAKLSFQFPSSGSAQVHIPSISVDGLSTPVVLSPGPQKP
In short, it runs like this:
(§1)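 Sequencing on an Illumina NextSeq500 followed washing, crosslinking with 0.1% formaldehyde, proximity ligation (BsaI/T4 ligase, 1 h, 37 °C) and PCR amplification of pools that had been incubated for 30 min at room temperature with 200 nmole of a random double-stranded 16-mer DNA library in Tris/NaCl/DTT/glycerol buffer. Each pool held DNA-barcoded human transcription factors, expressed in yeast as GST fusions and captured on glutathione beads, plus a tag-only sample. Binding signal is a hexamer's read frequency for a factor divided by its frequency in the tag-only sample.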

A further experiment deals with T2, GABPA (Homo sapiens, UniProt Q06546 1-454).
T2 sequence: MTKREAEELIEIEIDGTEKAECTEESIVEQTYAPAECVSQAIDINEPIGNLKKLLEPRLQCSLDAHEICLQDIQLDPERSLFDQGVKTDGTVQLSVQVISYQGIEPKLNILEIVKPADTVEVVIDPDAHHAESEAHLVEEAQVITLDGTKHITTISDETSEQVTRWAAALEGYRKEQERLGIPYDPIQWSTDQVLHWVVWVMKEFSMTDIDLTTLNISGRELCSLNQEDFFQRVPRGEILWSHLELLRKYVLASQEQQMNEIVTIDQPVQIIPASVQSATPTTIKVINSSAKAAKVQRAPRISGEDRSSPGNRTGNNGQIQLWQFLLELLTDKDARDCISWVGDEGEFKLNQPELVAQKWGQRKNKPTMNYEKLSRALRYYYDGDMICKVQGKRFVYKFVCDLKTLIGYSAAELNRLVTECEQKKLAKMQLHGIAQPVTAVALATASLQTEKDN
The procedure, abridged: as §1

The next experiment concerns the target ELF1 (Homo sapiens, UniProt P32519 1-619). In short, it runs like this:
as §1

Another experiment concerns the target T3, EHF (Homo sapiens, UniProt Q9NZC4 1-300).
T3 sequence: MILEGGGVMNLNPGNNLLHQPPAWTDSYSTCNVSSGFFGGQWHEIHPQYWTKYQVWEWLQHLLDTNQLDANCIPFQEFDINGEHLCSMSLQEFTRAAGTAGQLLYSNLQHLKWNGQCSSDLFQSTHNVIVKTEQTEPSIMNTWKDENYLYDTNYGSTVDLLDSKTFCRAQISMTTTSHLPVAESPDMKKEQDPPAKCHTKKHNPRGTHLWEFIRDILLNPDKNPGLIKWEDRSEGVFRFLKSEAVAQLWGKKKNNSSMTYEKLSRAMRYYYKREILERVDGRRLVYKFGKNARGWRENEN
In short, it runs like this: as §1

The target in a further experiment is T4, SPIC (Homo sapiens, UniProt Q8N5J4 1-248).
T4 sequence: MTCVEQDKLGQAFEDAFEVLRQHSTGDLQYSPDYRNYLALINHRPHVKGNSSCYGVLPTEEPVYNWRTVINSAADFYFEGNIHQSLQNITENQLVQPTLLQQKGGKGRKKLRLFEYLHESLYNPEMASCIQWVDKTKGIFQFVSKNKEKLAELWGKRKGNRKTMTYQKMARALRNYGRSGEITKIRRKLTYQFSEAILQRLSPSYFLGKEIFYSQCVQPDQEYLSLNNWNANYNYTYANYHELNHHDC
In short, it runs like this:
as §1

The next experiment addresses ELF4 (Homo sapiens, UniProt Q99607 1-663). In short, it runs like this: as §1
Another experiment concerns the target T5, ELK4 (Homo sapiens, UniProt P28324-2 1-405).
T5 sequence: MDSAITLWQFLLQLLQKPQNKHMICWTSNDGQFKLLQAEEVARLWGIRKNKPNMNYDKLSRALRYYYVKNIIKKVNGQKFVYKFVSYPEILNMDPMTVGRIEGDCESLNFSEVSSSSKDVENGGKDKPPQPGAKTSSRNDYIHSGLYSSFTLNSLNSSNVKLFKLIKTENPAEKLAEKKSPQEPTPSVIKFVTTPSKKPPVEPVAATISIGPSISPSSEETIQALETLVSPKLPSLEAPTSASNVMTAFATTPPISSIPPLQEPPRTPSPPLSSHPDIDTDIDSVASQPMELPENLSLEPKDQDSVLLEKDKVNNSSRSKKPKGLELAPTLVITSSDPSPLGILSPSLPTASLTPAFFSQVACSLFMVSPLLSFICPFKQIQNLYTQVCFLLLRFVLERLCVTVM
In short, it runs like this: as §1

In another experiment the target is T6, ELF3 (Homo sapiens, UniProt P78545 1-371).
T6 sequence: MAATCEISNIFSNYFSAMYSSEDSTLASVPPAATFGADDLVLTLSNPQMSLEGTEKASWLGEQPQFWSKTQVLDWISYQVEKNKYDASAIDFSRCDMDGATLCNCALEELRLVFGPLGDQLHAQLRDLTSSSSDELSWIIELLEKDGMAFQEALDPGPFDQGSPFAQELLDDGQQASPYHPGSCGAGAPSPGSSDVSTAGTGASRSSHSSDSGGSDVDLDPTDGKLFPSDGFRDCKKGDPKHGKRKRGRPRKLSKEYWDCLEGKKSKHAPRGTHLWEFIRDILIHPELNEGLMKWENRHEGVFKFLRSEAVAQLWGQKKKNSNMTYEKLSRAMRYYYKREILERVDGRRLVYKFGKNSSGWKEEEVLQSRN
The procedure, abridged:
as §1

A further experiment concerns the target T7, ERF (Homo sapiens, UniProt P50548 1-548).
T7 sequence: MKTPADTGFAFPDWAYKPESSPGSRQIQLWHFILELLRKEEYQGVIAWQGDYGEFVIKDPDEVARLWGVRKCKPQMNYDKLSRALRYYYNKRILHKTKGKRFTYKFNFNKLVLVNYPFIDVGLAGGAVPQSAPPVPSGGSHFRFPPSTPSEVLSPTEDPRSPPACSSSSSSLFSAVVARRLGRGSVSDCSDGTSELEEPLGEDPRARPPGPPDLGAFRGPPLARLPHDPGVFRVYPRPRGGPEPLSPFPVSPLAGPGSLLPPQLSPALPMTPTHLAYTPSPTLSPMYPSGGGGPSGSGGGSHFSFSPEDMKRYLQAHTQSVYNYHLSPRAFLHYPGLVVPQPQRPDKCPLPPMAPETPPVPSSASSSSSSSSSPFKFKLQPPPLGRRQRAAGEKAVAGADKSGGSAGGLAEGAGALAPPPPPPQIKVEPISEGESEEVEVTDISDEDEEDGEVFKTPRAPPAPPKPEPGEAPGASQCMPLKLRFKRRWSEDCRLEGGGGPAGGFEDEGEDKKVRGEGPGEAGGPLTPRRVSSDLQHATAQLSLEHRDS
In short, it runs like this: as §1

Another experiment has as its target T8, ETV7 (Homo sapiens, UniProt Q9Y603 1-341).
T8 sequence: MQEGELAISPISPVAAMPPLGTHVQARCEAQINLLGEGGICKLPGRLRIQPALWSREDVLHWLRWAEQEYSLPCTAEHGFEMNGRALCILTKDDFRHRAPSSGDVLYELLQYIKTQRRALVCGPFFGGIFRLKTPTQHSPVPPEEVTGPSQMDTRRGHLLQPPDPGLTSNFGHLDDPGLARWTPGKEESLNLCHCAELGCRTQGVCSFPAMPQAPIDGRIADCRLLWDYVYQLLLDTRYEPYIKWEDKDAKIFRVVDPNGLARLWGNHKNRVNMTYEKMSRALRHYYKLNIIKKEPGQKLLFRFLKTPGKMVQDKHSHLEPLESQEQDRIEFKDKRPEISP
In short, it runs like this:
as §1

The target of a further experiment is ETV6 (Homo sapiens, UniProt P41212 1-452). The procedure, abridged: as §1
ETV6, sequence (P41212 whole entry): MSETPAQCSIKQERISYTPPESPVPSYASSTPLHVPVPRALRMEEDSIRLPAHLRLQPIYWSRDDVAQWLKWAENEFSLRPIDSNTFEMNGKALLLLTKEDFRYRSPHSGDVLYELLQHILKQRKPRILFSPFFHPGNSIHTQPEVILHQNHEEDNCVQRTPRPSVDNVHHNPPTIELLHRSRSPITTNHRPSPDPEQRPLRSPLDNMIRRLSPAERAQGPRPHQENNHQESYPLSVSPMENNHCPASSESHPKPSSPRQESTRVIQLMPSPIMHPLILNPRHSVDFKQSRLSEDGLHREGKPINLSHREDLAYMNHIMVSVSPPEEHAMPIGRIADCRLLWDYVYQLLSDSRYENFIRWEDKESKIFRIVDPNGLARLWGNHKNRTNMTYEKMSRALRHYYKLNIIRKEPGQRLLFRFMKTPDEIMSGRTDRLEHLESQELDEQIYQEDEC

ELF1, sequence (P32519 whole entry): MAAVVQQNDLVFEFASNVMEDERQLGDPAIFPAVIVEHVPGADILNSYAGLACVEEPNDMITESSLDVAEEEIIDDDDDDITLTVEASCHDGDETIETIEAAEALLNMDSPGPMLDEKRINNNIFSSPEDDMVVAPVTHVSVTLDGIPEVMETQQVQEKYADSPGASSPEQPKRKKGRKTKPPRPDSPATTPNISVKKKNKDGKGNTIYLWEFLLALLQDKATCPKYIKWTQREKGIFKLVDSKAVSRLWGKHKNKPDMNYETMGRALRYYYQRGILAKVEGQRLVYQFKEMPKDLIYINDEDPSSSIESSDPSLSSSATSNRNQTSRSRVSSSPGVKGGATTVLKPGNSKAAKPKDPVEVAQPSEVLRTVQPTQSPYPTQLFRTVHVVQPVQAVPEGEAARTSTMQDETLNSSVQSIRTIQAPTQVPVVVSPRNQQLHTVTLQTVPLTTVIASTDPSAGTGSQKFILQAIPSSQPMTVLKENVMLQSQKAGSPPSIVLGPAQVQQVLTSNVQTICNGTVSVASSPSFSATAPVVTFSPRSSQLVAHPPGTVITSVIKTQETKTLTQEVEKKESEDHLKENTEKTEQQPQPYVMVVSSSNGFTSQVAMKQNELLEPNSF
ELF4, sequence (Q99607 whole entry): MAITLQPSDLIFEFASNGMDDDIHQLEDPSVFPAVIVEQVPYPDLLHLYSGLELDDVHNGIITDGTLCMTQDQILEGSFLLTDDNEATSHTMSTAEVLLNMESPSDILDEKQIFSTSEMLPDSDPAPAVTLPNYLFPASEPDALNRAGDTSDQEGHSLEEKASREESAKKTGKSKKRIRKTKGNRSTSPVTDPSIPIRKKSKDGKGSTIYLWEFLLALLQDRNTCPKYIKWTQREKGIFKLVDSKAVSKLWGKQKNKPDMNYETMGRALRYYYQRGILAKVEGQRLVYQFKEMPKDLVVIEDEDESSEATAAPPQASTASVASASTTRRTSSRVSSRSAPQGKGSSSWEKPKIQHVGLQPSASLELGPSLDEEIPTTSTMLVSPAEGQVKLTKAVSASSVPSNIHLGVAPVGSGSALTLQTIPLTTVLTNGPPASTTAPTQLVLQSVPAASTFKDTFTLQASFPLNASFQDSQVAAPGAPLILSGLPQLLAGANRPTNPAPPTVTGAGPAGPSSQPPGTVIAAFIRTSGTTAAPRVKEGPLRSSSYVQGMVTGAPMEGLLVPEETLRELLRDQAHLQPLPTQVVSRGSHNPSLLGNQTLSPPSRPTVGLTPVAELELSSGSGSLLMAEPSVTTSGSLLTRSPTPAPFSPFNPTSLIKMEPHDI

On to CACCTA, for which the binding signal in the experiment with ELK1 is 1.01 fold enrichment (6-mer frequency, TF over GST control); in the experiment with GABPA it was 1.04 fold enrichment (6-mer frequency, TF over GST control); in the experiment with ELF1, 1.02 fold enrichment (6-mer frequency, TF over GST control); with EHF it was 1.05 fold enrichment (6-mer frequency, TF over GST control); with SPIC, 1.09 fold enrichment (6-mer frequency, TF over GST control); with ELF4, 1.1 fold enrichment (6-mer frequency, TF over GST control). For the same sequence, the binding signal with ELK4 was 1 fold enrichment (6-mer frequency, TF over GST control); with ELF3, 1.18 fold enrichment (6-mer frequency, TF over GST control); in the experiment with ERF, 1.06 fold enrichment (6-mer frequency, TF over GST control); in the experiment with ETV7, 1.08 fold enrichment (6-mer frequency, TF over GST control); in the experiment with ETV6, 1.02 fold enrichment (6-mer frequency, TF over GST control).
